# According to PubChem BioAssay AID743279 (National Center for Advancing Translational Sciences (NCATS), 2014):
# Hit rate of the full screen: of about 360,000 compounds, about 17,000 (4.7%) were called active. About 5% were inconclusive and are not listed. Rule as the data show it: active = activity change below about -50%; inconclusive = mostly about -30% to -49%; inactive = weaker than that. The full list was thinned out, with actives kept by preference.
# Assay: qHTS for Inhibitors of Inflammasome Signaling: IL-1-beta AlphaLISA Primary Screen
# Details: THP-1 LPS/ATP IL-1B secretion, 16 h; at 57.5 µM, stronger effect = lower value
# Method in brief: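 THP-1 cells pretreated 1 hr with compounds (up to 57.5 uM final), then stimulated with LPS (250 ng/mL final) plus ATP (1.25 mM final); secreted IL-1B measured by AlphaLISA after 16 hr, decreased signal indicating inhibition.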
# % is scaled to controls: 0 for no effect and ±100 for the full control effect.
row,SMILES,activity change
1,O=C(Cc1ccc(S(=O)(=O)N2CCOCC2)s1)NCCC(c1ccccc1)c1ccccc1,17% (inactive)
2,Nc1ccccc1-c1nc2ccncc2[nH]1,-6.01% (inactive)
3,CN(CC(=O)Nc1ccc(Cl)cc1)C(=O)c1ccc(COc2ccccc2)cc1,5.98% (inactive)
4,O=C(c1ccc2ccccc2n1)N1CCN(c2ccccc2Cl)CC1,-2.41% (inactive)
5,Fc1ccc2[nH]c3c(N4CCSCC4)ncnc3c2c1,-62% (active)
6,CC(C)(C)C1CCC(=O)N2CCC[C@]2(c2ccccc2)C1 (stereo partly specified),0.891% (inactive)
7,CC(=O)N1C[C@@H](CO)[C@@H](N(C)C(=O)c2ccco2)C[C@H]1c1ccccc1,11.5% (inactive)
8,CCn1c(SCC(=O)Nc2nc(C)cs2)nnc1C(C)NC(=O)c1ccccc1 (stereo unspecified),-6.67% (inactive)
9,Cc1ccccc1NC(=O)CSc1nc2ccc(Nc3nc(N4CCOCC4)nc(N4CCOCC4)n3)cc2s1,0% (inactive)
10,Cc1[nH]c2ccccc2c1/C=C(/C#N)C(=O)NC(C)C,-99.8% (active)
11,CCOC(=O)/C(C#N)=C/c1cn(CCC(=O)O)nc1-c1ccc(Br)cc1,0% (inactive)
12,CCCNC(=O)CCc1c(C)nc2c(c(C)nn2-c2ccccc2)c1C,-2.57% (inactive)
13,NC1=NOC(=O)C1C1CCCCC1 (stereo unspecified),-14.1% (inactive)
14,COc1ccccc1CNC(=O)COC(=O)CNS(=O)(=O)c1ccc(NC(C)=O)cc1,32.4% (inactive)
15,O=C(Nc1ccccc1-c1nc2ccccc2[nH]c1=O)c1cccs1,7.39% (inactive)
16,S=C(Nc1ccccc1)Nc1ccc2ccccc2c1,-11.8% (inactive)
17,C#CCOCCOCCOCCNc1nc(N2CCN(C(=O)[C@H](C(C)C)n3cc(CCO)nn3)CC2)nc(N2CCN(C(=O)[C@H]([C@@H](C)CC)n3cc(CCCN=C(N)N)nn3)CC2)n1,-5.99% (inactive)
18,CCN(C[C@H]1N[C@@](CC)(C(=O)OC)[C@H]2C(=O)N(Cc3ccccc3)C(=O)[C@@H]12)S(=O)(=O)c1ccccc1,-2.92% (inactive)
19,CCCCN(C(C)=O)c1ccc2c(c1)C1CC2CCN1Cc1ccccc1 (stereo unspecified),-22.2% (inactive)

row,SMILES,activity change
1,O=C(Nc1ccc(S(=O)(=O)Nc2nccs2)cc1)c1cccc(S(=O)(=O)N2CCOCC2)c1,0% (inactive)
2,COc1ccc(-c2oc3ncnc(NCCCO)c3c2-c2ccc(OC)cc2)cc1,-68.8% (active)
3,O=C(OCc1ccccc1)N1CCC2CC1c1cc(N3CCN(S(=O)(=O)c4cc(Cl)cc(Cl)c4)CC3)ccc12 (stereo unspecified),21.9% (inactive)
4,O=C1COc2ccc(S(=O)(=O)Nc3ccc(OC(F)(F)F)cc3)cc2N1,6.28% (inactive)
5,CC(C)C[C@H]1CN([C@@H](CC(C)C)CN2CCC[C@@H]2CN2C(=O)C(=O)NC[C@@H]2Cc2ccccc2)C(=O)C(=O)N1CCc1ccccc1,-63.4% (active)
6,CC(OC(=O)c1ccc2ccccc2n1)C(=O)c1ccccc1 (stereo unspecified),14.9% (inactive)
7,NC1=CC(=O)C(=O)c2cccnc21,-59.7% (active)
8,CCN(CC)C(=O)CSc1ncnc2c1cnn2-c1ccccc1,-11.6% (inactive)
9,O=C1c2cccnc2C(=O)N1Cc1cccs1,21.3% (inactive)
10,OCCNc1nc2ccccc2n1-c1ncnc2sc3c(c12)CCC3,20.3% (inactive)
11,COc1ccc(C(C[N+](=O)[O-])n2nc(C)cc2C)cc1 (stereo unspecified),-102% (active)
12,CCCCc1nc(SCC(=O)Nc2nnc(C(C)C)s2)n[nH]1,10.5% (inactive)
13,CC(C)(C)OC(=O)NCCCCCNC(=O)c1nc[nH]c1C(=O)NCc1ccccc1,11% (inactive)
14,Cc1cc(C)n(-c2ccc(C(=O)O)cc2[N+](=O)[O-])n1,40.6% (inactive)
15,CCN1C(=O)C(CC(=O)Nc2cc(C)ccc2C)SC1=Nc1ccc(S(N)(=O)=O)cc1 (stereo unspecified),-5.39% (inactive)
16,CN(C)CCNC(=O)c1ccc(Cl)c2cc3ccccc3nc12,-112% (active)
17,O=C(/C=C\c1ccc2c(c1)OCO2)NC1(C(=O)Nc2ccc3c(c2)OCCO3)CCCCC1,-1.03% (inactive)
18,COC(=O)c1c(NC(=O)COc2ccc(Cl)cc2Cl)sc2c1CC(C)(C)NC2(C)C,-99.6% (active)
19,CC(C)(C)OC(=O)N(Cc1ccccc1)Cc1ccc(OCc2cccc(NC(=O)c3ccccc3)c2)cc1,9.51% (inactive)

row,SMILES,activity change
1,O=C(/C=C/c1ccc(F)cc1)NC(=S)NNC(=O)c1cccnc1,20.7% (inactive)
2,Cc1ccc2sc(N(CCN(C)C)C(=O)/C=C/c3cccs3)nc2c1C,6.57% (inactive)
3,C=CCn1nc(C(=O)OCC)cc1-c1sc(NC(=O)c2ccccc2)nc1C,-29.6% (inactive)
4,CCOC(=O)Cc1csc(NC(=O)Nc2ccccc2)n1,-69.2% (active)
5,O=C(COC(=O)c1ccc(S(=O)(=O)N2CCCCCC2)cc1)Nc1ccccc1C(F)(F)F,23% (inactive)
6,Cc1cc2c(cc1C)N(Cc1ccccc1)C1=NCCCN12,-58.1% (active)
7,CC(C)OC(=O)c1ccc(NCc2cc(O)ccc2O)cc1Cl,0% (inactive)
8,O=C(c1ccc(CS(=O)Cc2ccccc2Cl)o1)N1CCN(c2ccccc2)CC1 (stereo unspecified),-50.4% (active)
9,CCc1nc(SCC(=O)NNC(=O)c2ccc(C)cc2)c2ccccc2n1,-0.629% (inactive)
10,CCCCn1c(N)c(N(CCOC)C(=O)c2cccc(OCc3ccccc3)c2)c(=O)[nH]c1=O,-4.76% (inactive)
11,CCOc1ccc(-n2c(SCC(=O)Nc3ccc(OC)cc3)nc3sc4c(c3c2=O)CCN(C)C4)cc1,-16% (inactive)
12,COCCNC(=O)COc1ccc(N(C)S(=O)(=O)c2ccc3ccccc3c2)cc1,22.7% (inactive)
13,O=C(Cc1ccc(F)cc1)N1CCN=C1SCc1cccc([N+](=O)[O-])c1,26.2% (inactive)
14,COc1ccc(NC(=O)N2CCCC(C(=O)Nc3ccccc3OC)C2)cc1 (stereo unspecified),-1.11% (inactive)
15,FC(F)Oc1ccccc1NC(=S)Nc1cccc(Cl)c1Cl,23.7% (inactive)
16,COC(=O)[C@H]1C[C@H](OC(=O)NCc2ccccc2)[C@@]2(O)CN(S(=O)(=O)c3ccc(C)cc3)CC2[C@H]1C(=O)OC (stereo partly specified),-4.9% (inactive)
17,COc1ccccc1-c1nn(Cc2ccccc2)cc1C(=O)N1CCN(c2ncccn2)CC1,1.02% (inactive)
18,Cc1ccc([C@H]2C[C@H](O)[C@@H](n3cc(COC(=O)c4ccccc4)nn3)CN2C(=O)C2CCCCC2)cc1,-14.7% (inactive)
